The nature of assay [1]: compounds binding Alexa647 anti-His antibody – biochemical, small-molecule microarray, 635 nm fluorescence, artefact control for SMM control protein annotation, primary screen (AID 1128).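 Further: score merges feature fluorescence with signal-to-noise for each printed compound spot.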 The note with it: higher = more signal.
The test system of assay [2] is Human papillomavirus type 1a E7 protein (residues 1-88). Description: HPV1a E7 small-molecule binders, primary screen, biochemical, small-molecule microarray, residues 1-88, 635 nm (AID 1129). The note with it: small-molecule microarray binding, fluorescence 635 nm; higher = more signal.
Assay [3] deals with Focal adhesion kinase 1 (Homo sapiens) (UniProt Q05397). Description: PTK2 protein binding on printed compound slides – biochemical, small-molecule microarray, 635/667 nm fluorescence, BSA, DTT, primary screen (AID 1130).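 Further: composite of spot emission at 667 nm and signal to noise over triplicate slides.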 The note with it: 635 nm fluorescence, higher = more signal.
Chain of Focal adhesion kinase 1 (Homo sapiens) (Q05397 whole entry, looked up): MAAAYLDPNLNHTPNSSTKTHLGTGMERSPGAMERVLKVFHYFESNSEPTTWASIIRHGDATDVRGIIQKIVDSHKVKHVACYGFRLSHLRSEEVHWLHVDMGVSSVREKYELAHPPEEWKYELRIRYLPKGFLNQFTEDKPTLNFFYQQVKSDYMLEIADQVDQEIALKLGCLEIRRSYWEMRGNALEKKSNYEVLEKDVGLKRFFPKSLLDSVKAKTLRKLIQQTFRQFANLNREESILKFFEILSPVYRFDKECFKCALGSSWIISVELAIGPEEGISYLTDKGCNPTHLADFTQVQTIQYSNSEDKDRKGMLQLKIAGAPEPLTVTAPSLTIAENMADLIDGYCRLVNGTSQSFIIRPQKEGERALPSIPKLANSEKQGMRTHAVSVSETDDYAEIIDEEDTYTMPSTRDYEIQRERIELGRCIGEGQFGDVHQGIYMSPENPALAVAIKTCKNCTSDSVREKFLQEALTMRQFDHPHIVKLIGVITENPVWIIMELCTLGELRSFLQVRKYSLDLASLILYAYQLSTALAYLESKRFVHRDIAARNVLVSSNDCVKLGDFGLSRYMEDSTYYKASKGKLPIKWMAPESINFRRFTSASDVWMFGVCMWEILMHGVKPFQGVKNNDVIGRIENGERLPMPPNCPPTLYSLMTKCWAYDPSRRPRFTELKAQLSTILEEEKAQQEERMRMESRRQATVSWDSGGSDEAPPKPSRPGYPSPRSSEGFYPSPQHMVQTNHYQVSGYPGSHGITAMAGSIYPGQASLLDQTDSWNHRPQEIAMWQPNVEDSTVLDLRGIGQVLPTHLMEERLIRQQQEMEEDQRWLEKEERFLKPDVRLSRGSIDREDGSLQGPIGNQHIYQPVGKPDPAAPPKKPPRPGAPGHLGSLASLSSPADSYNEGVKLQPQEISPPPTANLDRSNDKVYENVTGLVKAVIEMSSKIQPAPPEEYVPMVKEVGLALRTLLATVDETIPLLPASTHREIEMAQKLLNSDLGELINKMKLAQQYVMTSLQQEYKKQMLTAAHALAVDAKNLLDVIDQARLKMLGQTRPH
The test system of assay [4] is Fibrinogen (Alexa647-labelled). As to the kind of experiment: Alexa647-fibrinogen binding to printed small molecules – biochemical, small-molecule microarray, 635/667 nm fluorescence, artefact control for SMM control-protein annotation, profiling panel (AID 1131).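 Further: z-score merges 667 nm fluorescence with per-spot signal-to-noise over triplicate slides.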 The settings on record: fibrinogen-A647 binding fluorescence, higher = more signal.
The target in assay [5] is Follistatin (Homo sapiens) (UniProt P19883). Description: FST protein binding to printed compounds – biochemical, small-molecule microarray, 635/667 nm fluorescence, primary screen (AID 1132). The note with it: 635 nm fluorescence, higher = more signal.
Chain of Follistatin (Homo sapiens) (P19883 whole entry, looked up): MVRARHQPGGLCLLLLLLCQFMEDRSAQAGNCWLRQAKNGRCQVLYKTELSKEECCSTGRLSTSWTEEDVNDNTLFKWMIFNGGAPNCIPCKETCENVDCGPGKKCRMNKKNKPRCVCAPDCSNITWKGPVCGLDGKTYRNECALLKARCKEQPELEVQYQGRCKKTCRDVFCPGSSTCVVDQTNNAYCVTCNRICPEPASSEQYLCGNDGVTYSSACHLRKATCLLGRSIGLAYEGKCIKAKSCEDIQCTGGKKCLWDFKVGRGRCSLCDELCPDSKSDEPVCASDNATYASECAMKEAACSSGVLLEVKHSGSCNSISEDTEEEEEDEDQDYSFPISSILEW
Assay [6] has as its target Fibroblast growth factor 2 (Homo sapiens) (UniProt P09038). Description: basic fibroblast growth factor binding to printed compounds – biochemical, small-molecule microarray, 635/667 nm fluorescence, primary screen (AID 1133). The settings on record: FGF2, fluorescence 635/667, higher = more signal.
A short description of assay [7]: JC-1 mitochondrial potential readout, lung cancer cells – cell-based, A549, JC-1 fluorescence, basal, 24 h, 100 nL, profiling panel (AID 1138).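 Further: A549 lung adenocarcinoma cells under basal conditions with no added stimulus; test concentration not given here.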 The settings on record: higher = more signal.
The test system of a further assay is Lefty1. As to the kind of experiment: Lefty1 protein binding to printed compounds – biochemical, small-molecule microarray, 635/667 nm fluorescence, primary screen (AID 1139). The note with it: fluorescence 635/667, higher = more signal.
In assay [8] the test system is wheat germ agglutinin (Triticum aestivum), Alexa647-labelled. Description: Alexa647-WGA lectin binding to printed small molecules – biochemical, small-molecule microarray, 635/667 nm fluorescence, artefact control for SMM control-protein annotation, profiling panel (AID 1140).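 Further: score merges 667 nm feature emission with signal to noise over triplicate slides.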 The settings on record: WGA-A647 binding, 635 nm fluorescence, higher = more signal.
Assay [9] addresses Luciferin 4-monooxygenase (Photinus pyralis) (UniProt P08659). Description: inhibition of purified Photinus pyralis luciferase – biochemical, luminescence, purified enzyme, 2006 set, primary screen (AID 1141).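 Further: cell-free assay with purified firefly luciferase at 100 ng per well in PBS; test concentration not given here.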 The note with it: purified firefly luciferase, SteadyGlo luminescence, 30 min; higher = more signal, called active from +8 up or from −8 down.
Assay [10] concerns Wnt5a (protein binding on small-molecule microarray). As to the kind of experiment: small molecules binding Wnt5a protein – biophysical, small-molecule microarray, 635/667 nm fluorescence, primary screen (AID 1142).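 Further: fluorescence read at 667 nm with signal to noise per printed feature.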 The note with it: 635 nm fluorescence, higher = more signal.
Assay [11] is described as follows: ATP-based viability of Huh7 replicon cells – cell-based, CellTiter-Glo luminescence, basal, 48 h, cytotoxicity control for HCV replication inhibitor project, primary screen (AID 1143).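 Further: Huh7 hepatoma cells carrying a hepatitis C replication reporter with no stimulus; test concentration not given here.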 The note with it: higher = more signal, called active from +8 up or from −8 down.
Assay [12] in a line: Pseudomonas biofilm growth suppression – PAO1 strain, BacTiter-Glo luminescence, LB-PBS, primary screen (AID 1144). The note with it: P. aeruginosa PAO1 biofilm, 12 h, higher = more signal.
Assay [13] is described as follows: basal CRE-LacZ reporter activity in PC12 – cell-based, unstimulated, primary screen (AID 1145). The settings on record: no forskolin, luminescence, 4.5 h, higher = more signal, called active from +8 up or from −8 down.
The nature of assay [14]: forskolin-driven CRE-LacZ activity in PC12 – cell-based, CRE-LacZ reporter, forskolin-stimulated, primary screen (AID 1146).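 Further: PC12 cells with 6xCRE LacZ reporter stimulated by forskolin 10 µM; beta-galactosidase reporter signal reflecting CREB driven transcription.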 The note with it: luminescence, 4.5 h, higher = more signal, called active from +8 up or from −8 down.
Assay [15] deals with Streptavidin (Streptomyces avidinii) (UniProt P22629). As to the kind of experiment: compounds binding control protein streptavidin – biophysical, small-molecule microarray, 635/667 nm fluorescence, artefact control for SMM compound annotation, primary screen (AID 1147).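 Further: signal reflects streptavidin binding to arrayed compounds as a control protein.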 The settings on record: higher = more signal.
Chain of Streptavidin (Streptomyces avidinii) (P22629 whole entry, looked up): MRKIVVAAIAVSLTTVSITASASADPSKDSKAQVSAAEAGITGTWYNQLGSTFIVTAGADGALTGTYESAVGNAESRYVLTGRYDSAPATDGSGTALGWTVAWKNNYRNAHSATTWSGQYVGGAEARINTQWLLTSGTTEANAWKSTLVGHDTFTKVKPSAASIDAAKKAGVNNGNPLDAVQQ
Assay [16] can be described thus: probe aInhba binding on compound microarray – biochemical, small-molecule microarray, 635/667 nm fluorescence, primary screen (AID 1148).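 Further: score merges 667nm spot fluorescence with signal-to-noise for antibody binding to printed compounds.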 The settings on record: higher = more signal.
Assay [17] deals with Torsin-1A (Homo sapiens) (UniProt O14656). Description: TOR1A wild-type binding on microarray – cell lysate, small-molecule microarray, lysate, 635/667 nm, primary screen (AID 1149). The settings on record: COS7 hTOR1A-WT lysate, 635 nm fluorescence, higher = more signal.
Chain of Torsin-1A (Homo sapiens) (O14656 whole entry, looked up): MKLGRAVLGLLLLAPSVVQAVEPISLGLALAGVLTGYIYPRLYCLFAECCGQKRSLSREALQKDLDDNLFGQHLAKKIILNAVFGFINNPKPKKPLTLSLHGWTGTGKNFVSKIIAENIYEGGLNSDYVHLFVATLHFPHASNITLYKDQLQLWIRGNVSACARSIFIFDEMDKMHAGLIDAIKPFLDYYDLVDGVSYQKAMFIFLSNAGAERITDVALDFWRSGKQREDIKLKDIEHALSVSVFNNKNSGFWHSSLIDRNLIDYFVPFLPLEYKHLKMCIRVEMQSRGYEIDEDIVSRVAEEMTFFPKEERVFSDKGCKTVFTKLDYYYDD
Assay [18] has the same target. As to the kind of experiment: torsin A mutant lysate binding on microarrays – cell lysate, small-molecule microarray, COS7 lysate, 635/667 nm fluorescence, primary screen (AID 1150).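 Further: score pools 667 nm emission and signal to noise measuring lysate protein binding.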 The note with it: COS7 hTOR1A mutant lysate, 635 nm fluorescence, higher = more signal.
For assay [19], the system named is Sonic hedgehog protein (Shh). Description: Sonic hedgehog microarray binding compounds – biochemical, small-molecule microarray, 635/667 nm fluorescence, primary screen (AID 1151).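 Further: Shh protein binding to compounds spotted on small-molecule microarray slides; score combines spot fluorescence intensity with signal-to-noise across triplicate slides.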 The note with it: 635 nm fluorescence, higher = more signal.

This note sets out measurements from PubChem BioAssay.

Molecules are shown by their SMILES. Activity calls are given as the source filed them. Unless noted, how the calls were made is not given here.

Chain of Fibroblast growth factor 2 (Homo sapiens) (P09038 whole entry, looked up): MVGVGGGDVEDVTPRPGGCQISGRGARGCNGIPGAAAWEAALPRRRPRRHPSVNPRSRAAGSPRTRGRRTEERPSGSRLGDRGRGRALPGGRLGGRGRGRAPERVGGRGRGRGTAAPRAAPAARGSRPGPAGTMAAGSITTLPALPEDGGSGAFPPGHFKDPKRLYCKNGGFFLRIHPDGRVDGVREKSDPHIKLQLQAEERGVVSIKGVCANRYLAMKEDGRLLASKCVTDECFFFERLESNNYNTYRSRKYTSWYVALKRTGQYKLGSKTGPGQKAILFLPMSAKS
Chain of Luciferin 4-monooxygenase (Photinus pyralis) (P08659 whole entry, looked up): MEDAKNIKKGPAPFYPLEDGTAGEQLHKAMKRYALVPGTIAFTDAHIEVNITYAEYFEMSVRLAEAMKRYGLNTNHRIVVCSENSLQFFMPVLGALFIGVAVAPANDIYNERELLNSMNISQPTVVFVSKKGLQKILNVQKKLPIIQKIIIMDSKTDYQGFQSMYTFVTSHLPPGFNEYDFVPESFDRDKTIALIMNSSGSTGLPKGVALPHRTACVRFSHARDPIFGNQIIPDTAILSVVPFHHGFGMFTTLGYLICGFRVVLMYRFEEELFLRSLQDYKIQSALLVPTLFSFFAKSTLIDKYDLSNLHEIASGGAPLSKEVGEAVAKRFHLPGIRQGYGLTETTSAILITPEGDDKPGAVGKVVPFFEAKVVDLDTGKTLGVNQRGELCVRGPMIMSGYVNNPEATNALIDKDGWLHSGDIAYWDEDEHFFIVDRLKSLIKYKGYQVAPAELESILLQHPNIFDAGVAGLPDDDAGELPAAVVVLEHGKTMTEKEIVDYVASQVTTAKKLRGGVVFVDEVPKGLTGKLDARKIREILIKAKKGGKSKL

Regarding `COCCOC(=O)N1C(=O)[C@@]2(c3cc(C#Cc4ccc(OC)cc4)ccc31)[C@H](c1ccccc1OCCO)N1[C@H](c3ccccc3)[C@H](c3ccccc3)OC(=O)[C@H]1[C@@H]2C(=O)N1CCCCCCC1`, the composite z-score was 0.623 in assay [1]; 1.2 in assay [2]; 0.701 in [3]; -0.183 in assay [4]; 1.51 in assay [5]; 1.73 in [6]. Besides, the composite z-score was determined as 1.23 in the assay on Lefty1; 1.33 in assay [8]; 1.28 in assay [10]; 2.64 in [15]; 1.56 in assay [16]; 2.72 with Torsin-1A (Homo sapiens) [17]. Also, the composite z-score worked out at 2.09 with Torsin-1A (Homo sapiens) [18] and 2.04 in [19]. Further, the z-score is -0.775 in assay [7]; -0.246 (inactive) in assay [9]; -4.35 (inactive) in assay [11]; -2.23 (inactive) in [12]; -1.42 (inactive) in assay [13]; -0.693 (inactive) in [14].

In the case of `C=CCNC(=O)[C@@H]1[C@H]2C(=O)O[C@H](c3ccccc3)[C@H](c3ccccc3)N2[C@H](c2ccc(O)cc2)[C@@]12C(=O)N(C(=O)OCCOC)c1ccc(C#CC3(O)CCCCCC3)cc12`, the composite z-score in assay [1] is -0.461; in assay [2], -1.32; in [3], -0.365; in assay [4], -2.02; in assay [5], -1.01; in [6], -1.93. For the same molecule, the composite z-score in the assay with Lefty1 was -0.624; in assay [8], -0.556; in [10], -1.3; in assay [15] it was -1.23; in [16], -0.204; with Torsin-1A (Homo sapiens) [17], -1.68. Moreover, the composite z-score with Torsin-1A (Homo sapiens) [18] is -1.47; in assay [19], -0.382. Also, the z-score in assay [7] is 0.426; in assay [9] it was 0.779 (inactive); in assay [11] it was -1.16 (inactive); in assay [12], -0.53 (inactive); in assay [13], -1.28 (inactive); in assay [14], 0.142 (inactive).

Turning to `COc1ccc(-c2cc3c(c(CCc4ccccc4)n2)[Si](C(C)C)(C(C)C)OC3)cn1`, the composite z-score in assay [1] is 0.0933; in assay [2] it was -0.765; in assay [3] it was -0.192; in assay [4] it was -0.284; in assay [5], 0.323; in [6] it was -0.025. For the same molecule, the composite z-score is 0.496 in the assay with Lefty1; -0.289 in assay [8]; -0.131 in assay [10]; 0.294 in assay [15]; -0.0986 in assay [16]; 0.188 with Torsin-1A (Homo sapiens) [17]. Besides, the composite z-score with Torsin-1A (Homo sapiens) [18] was -0.168; in assay [19], 0.434. The z-score in [7] was -0.585; in [9] it was 1.17 (inactive); in assay [11], -0.817 (inactive); in assay [12] it was -0.0937 (inactive); in assay [13], -0.127 (inactive); in [14], 0.307 (inactive).

In the case of `[N-]=[N+]=NCc1ccccc1C[C@@]1(C(=O)NCc2ccccc2)N=C(c2ccc(OCCCO)cc2)O[C@@H]1c1ccccc1N=[N+]=[N-]`, the composite z-score in [1] was 1.64; in [2], 1.18; in assay [3], 0.0861; in [4] it was 0.948; in assay [5], 0.557; in assay [6], -0.58. Moreover, the composite z-score is -0.324 in the assay on Lefty1; 1.15 in [8]; 0.122 in assay [10]; 1.2 in assay [15]; -0.003 in assay [16]; 0.0959 with Torsin-1A (Homo sapiens) [17]. Besides, the composite z-score in the assay with Torsin-1A (Homo sapiens) [18] is 0.461; in [19], -1.08. For the same molecule, the z-score in assay [7] is 1.12; in assay [9], -6.99 (inactive); in assay [11], -3.96 (inactive); in [12], 0.0507 (inactive); in [13] it was 1.05 (inactive); in assay [14] it was -0.639 (inactive).

As for `COCCCNC(=O)[C@]1(CCS(=O)(=O)c2ccccc2)N=C(c2ccc(OCCCO)cc2)O[C@@H]1c1ccccc1N=[N+]=[N-]`, the composite z-score in [1] is 2.09; in [2], 1.22; in assay [3], -0.0436; in assay [4], 0.996; in assay [5] it was 0.794; in assay [6], -0.138. Further, the composite z-score in the assay with Lefty1 was -0.279; in assay [8], 1.13; in assay [10] it was 1.02; in [15], 1.31; in [16] it was -0.0907; in the assay with Torsin-1A (Homo sapiens) [17], 0.602. Also, the composite z-score with Torsin-1A (Homo sapiens) [18] was 0.441; in [19], -0.498. The z-score in assay [7] is 0.789; in [9] it was -10.1 (active); in [11], -2.78 (inactive); in assay [12] it was 2.09 (inactive); in assay [13] it was 0.297 (inactive); in assay [14] it was -1.27 (inactive).
